Drawing on PubChem BioAssay (NCI), this text covers growth for 40 compounds.

Molecules are shown by their SMILES. This is part of a sample that, as a whole, favours compounds with a hit. Of some 83,000 tested, about 20% had one in any assay.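 The endpoint reported here, percent growth, reads 100 for growth as untreated, 0 for no net growth and -100 for all cells dead.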 Values without a mark were called inactive. Calls of active or inactive are those of the source.

The subject of the assay is IGROV1 ovarian. As to the kind of experiment: NCI-60 one-dose screen, 48 h (100 = growth as untreated, 0 = no growth, -100 = all killed). Particulars: 10 µM unless noted. Here is the method: Growth inhibition of the IGROV1 human tumor cell line is measured as a screen for anti-cancer activity. Cells are grown in 96 well plates and exposed to the test compound for 48 hours. Compounds are tested at a single concentration, which is 10^-5 M for most compounds. The reported endpoint is percent growth (GI% or GIPRCNT), where numbers from 0 - 100% represent growth inhibition, and numbers from -100% - 0 represent cell death. For example, a value of 40 represents 60% growth inhibition. A value of 0 means no net growth occurred over the course of the experiment. A value of -40 indicates 40% of cells at the beginning of the experiment died by the end of the experiment. A value of -100 means all cells are dead at the end of the experiment.
NCI-60 Human Tumor Cell Lines Screen was performed using the standard one-dose NCI protocol, which is described in more detail at https://dtp.cancer.gov/discovery_development/nci-60/default.htm.
Compounds with GIPRCNT values below 10 were considered active. Activity score was based on GIPRCNT using the following formula: […]
Score is 0 for GIPRCNT values of 100 or above, 50 for GIPRCNT values of 0, and 100 for GIPRCNT values of -100.
Turning to `CC(=O)OC1Oc2cc(C)c(C)cc2-c2oc(=O)c(-c3cc4ccc(N(C)C)cc4oc3=O)cc21` (stereo not given), the growth was 93.2%. The figure for `O=C1C=CC(=O)N1c1ccc(Cc2ccc(N3C(=O)C=CC3=O)cc2)cc1` is 89.7%; for `COc1ccccc1N1CCN(CCn2c(=O)c3c(c4ccccc4n3C)n(C)c2=O)CC1` it is 104%; for `COc1cc(OC)c(/C=C/S(=O)(=O)Cc2cnc(OC)c(N)c2)c(OC)c1` it is 29.4%. For the compound `CCCCCCCCOC(=O)CC[C@@H](C)[C@H]1CC[C@H]2[C@@H]3[C@H](OC(=O)CCN)C[C@@H]4C[C@H](OC(=O)CCN)CC[C@]4(C)[C@H]3C[C@H](OC(=O)CCN)[C@]12C`, the growth is 77.2%. With `CN1Cc2c(cc(CN3CCCCC3)n2C)C(c2ccc(Br)cc2)C1` (stereo not given), the growth is 96.3%. In the case of `CCc1ccc(C(c2ccc(CC)cc2)C(Cl)(Cl)CCl)cc1`, the growth was 76.6%. For `Nc1nc(-c2ccc(F)cc2)cc(-c2cnn(-c3ccccc3)n2)n1`, the growth is 83.8%. `N=c1c2ccccc2nc2n1CCCCC2`: the growth is 106%.

Take `COc1cc(OC)c(/C=C/S(=O)(=O)Cc2ccc(OC)c(N)n2)c(OC)c1`: the growth was 26.4%. The same measure for `CC/C=C\C[C@H](F)C/C=C1/C(=O)C=C[C@@H]1C/C=C\CCCC(=O)O`: 65.4%; for `O=C(/C=C/c1cc2ccccc2[nH]c1=O)/C=C/c1cc2ccccc2[nH]c1=O`: -23.6% (active). The figure for `N#CC1=C(N)Oc2c(ccc3ccccc23)C1c1cccs1` (stereo not given) is 60.3%; for `CCN(CC)CCCC(C)NCCCNc1cccc2cccnc12` (stereo not given) it is 99.7%. With `NC(=S)N/N=C/c1ccc(OCc2ccccc2)cc1`, the growth was 52.8%.

Take `CN[C@@]12CC3(C=CC(=O)C=C3)O[C@]1(Cc1ccc(OC)cc1)N(C)C(=O)N2`: the growth was 55.3%. The figure for `O=C1/C(=C\c2cn(C(=O)c3ccc(Cl)cc3)c3ccccc23)c2ccccc2N1c1c(Cl)cccc1Cl` is 99.2%; for `O=C(Nc1cccc2c1C(=O)c1cccc(Nc3cccc4c3C(=O)c3cccc(NC(=O)c5ccccc5)c3C4=O)c1C2=O)c1ccccc1` it is 75.6%.

For the compound `CCN(CC)c1ccc(/C=C/C2=[N+](C)c3ccccc3C2(C)C)cc1`, the growth is 18.6%. Turning to `O=[N+]([O-])c1cccc(-c2nc3sccn3c2-c2ccnc(NCCNS(=O)(=O)c3ccc(C(F)(F)F)cc3)n2)c1`, the growth is 27.1%. In the case of `C/C(=C(/c1ccc(O)cc1)c1ccc(OCCN2CCCC2)cc1)c1ccccc1`, the growth was 76.1%. As to `ClC1=C2NC=NC2n2c(nnc2-c2ccc(Cl)cc2)N1` (stereo not given), the growth was 119%. The same measure for `COc1cc(-c2c3sc(=O)[nH]c3nc3c2c(=O)[nH]n3C(C)C)cc2c1OCO2`: 101%. The figure for `O=C1CC(c2nc3ccccc3[nH]2)CN1C1CCCCC1` (stereo not given) is 108%. With `CC1=C(NCCN2CCCC2)C(=O)c2c(OCc3ccc(C(F)(F)F)cc3)cccc2C1=O`, the growth was 89.1%. Take `COc1ccc(S(=O)(=O)NCCCNc2nccc(-c3c(-c4cccc(N)c4)nc4sccn34)n2)cc1`: the growth is 87.1%. Take `COC(=O)[C@@H]1CC[C@]2(C)[C@H](CC[C@@H]3O[C@@]32C)[C@@]1(C)CC(=O)c1ccoc1`: the growth was 105%. The same measure for `CCCCCCCCCCCCCCCCNCCC[C@@H](C)[C@H]1CC[C@H]2[C@@H]3[C@H](OCCCN)C[C@@H]4C[C@H](OCCCN)CC[C@]4(C)[C@H]3C[C@H](OCCCN)[C@]12C`: -41.8% (active); for `Cc1cc(Nc2nc(N3CCN(C)CC3)nc3ccccc23)n[nH]1`: 35.6%. For `CCCCCCCCCc1cc(CN2CCCCC2)c(O)c(CN2CCCCC2)c1`, the growth is 75.9%. The figure for `C/C(=C(/c1ccc(O)cc1)c1ccc(OCCN(C)C)cc1)c1ccccc1` is 89.1%; for `NC1=CSC2=N/C(=C\c3ccc(Cl)cc3)C(=O)N12` it is 79.2%. On to `O=c1c2cccc3c(NC4CCCCC4)ccc(c32)c2nc3ccccc3n12`, for which the growth was 41.2%.

Turning to `O=C1C2CC=CCC2C(=O)N1CNc1ccc(Cl)cc1` (stereo not given), the growth was 74.6%. Regarding `Clc1ccc(-c2nnc(COc3ccccc3Cl)o2)cc1`, the growth was 83.6%. In the case of `O=C(O)C(O)C(O)C(=O)O.[NH-]C1CCCCC1[NH-].[Pt+2]` (stereo not given), the growth is 106%. `O=C1c2cc3c(cc2-c2c1c1cc(Cl)c(Cl)cc1c(=O)n2CCCn1ccnc1)OCO3`: the growth is 24.4%. The same measure for `CC(=O)CC(C)(C)c1ccc(Cl)cc1`: 96%. For `OCC1C2C=CC(C2)C1CO` (stereo not given), the growth is 101%. The same measure for `O=[N+]([O-])c1cccc(-c2nc3sccn3c2-c2ccnc(NCCCNS(=O)(=O)c3ccc(Br)cc3)n2)c1`: 41.6%.
